From PubChem BioAssay (EPA / NIEHS) come the findings set out here.

SMILES strings stand for the structures. “And” between values parts separate entries of the source, which are not always exact repeats. Identical values can stand only once. A structure can be active in one record and inactive in another. The source made the active and inactive calls. How the source made its calls: active means hit-call score of the fitted dose curve at least 0.9, where 1 is the maximum; inactive means score below 0.9.

The nature of assay [1]: ATG_GLI_CIS: Attagene CIS-FACTORIAL HepG2 Assay for human Zinc Finger Protein GLI1 (AID 2282945). The following applies: HepG2, Attagene cis-factorial reporter mRNA, GLI element; actives raise or lower the signal. Summed up: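 HepG2 cells transiently transfected with cis-promoter multiplexed reporter units report endogenous transcription factor activity. After 24 h chemical exposure, reporter mRNA was quantified by RT-PCR, 6-FAM labelling, HpaI digestion and capillary electrophoresis, with bidirectional fitting against DMSO.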

The nature of assay [2]: ATG_GRE_CIS: Attagene CIS-FACTORIAL HepG2 Assay for human Glucocorticoid Response Elements (GRE) (AID 2282947). The following applies: HepG2 GRE cis-reporter, Attagene multiplex mRNA; actives raise or lower the signal. The procedure, abridged: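 HepG2 cells transiently transfected with multiple cis-promoter reporter units measure endogenous TF activity; 24 h compound exposure. Reporter mRNA quantified by RT-PCR, FAM labelling, HpaI digestion and capillary electrophoresis; bidirectional fit vs DMSO baseline.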

A short description of assay [3]: ATG_ISRE_CIS: Attagene CIS-FACTORIAL HepG2 Assay for human Interferon Regulatory Factor 1 (IRF1) binding to an Interferon-Stimulated Response Element (ISRE) (AID 2282948). The conditions noted are these: HepG2 ISRE cis-reporter (Attagene), mRNA transcription readout; actives raise or lower the signal. Summed up: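 Transfected HepG2 (multiple reporter transcription units, cis elements) dosed 24 h. RNA → oligo(dT) RT → PCR → 6-FAM primer extension → HpaI → CE. DMSO = negative control/baseline.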

Assay [4] is described as follows: ATG_M_32_CIS: Attagene CIS-FACTORIAL HepG2 Assay for M32 Transcription Factor (Internal Marker) (AID 2282949).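 Further: background control marker of the multiplexed CIS panel rather than a real target.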 The following applies: HepG2 Attagene cis-factorial M32 reporter, mRNA; actives raise or lower the signal. The procedure, abridged:
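Internal background marker read-out: RT-PCR/capillary electrophoresis fluorescence of reporter transcripts from transiently transfected HepG2 cells after 24 h chemical exposure. Activity fitted bidirectionally relative to DMSO negative control.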

The nature of assay [5]: ATG_M_06_CIS: Attagene CIS-FACTORIAL HepG2 Assay for M06 Transcription Factor (Internal Marker) (AID 2282950). The following applies: HepG2 Attagene CIS-FACTORIAL M06 internal marker reporter; actives raise or lower the signal. The procedure, abridged:
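Terse: HepG2, transient MRTU transfection (FuGene 6), 24 h dosing; total RNA, oligo(dT) RT, PCR, FAM label, HpaI cut, capillary electrophoresis; bidirectional fit vs DMSO baseline; background-control endpoint.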

Assay [6] addresses Hypoxia-inducible factor 1-alpha (Homo sapiens) (UniProt Q16665). The experiment in a line: ATG_HIF1a_CIS: Attagene CIS-FACTORIAL HepG2 Assay for human Hypoxia Inducible Factor 1 (HIF1A) (AID 2282951). The following applies: HepG2 Attagene cis-factorial HIF1a reporter transcription; actives raise or lower the signal. The procedure, abridged: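 Endogenous-TF cis reporter readout, human HepG2 cells, 24 h incubation; mRNA detected via RT-PCR and capillary electrophoresis fluorescence; DMSO-normalised bidirectional fitting.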

Assay [7] has as its target Hepatocyte nuclear factor 6 (Homo sapiens) (UniProt Q9UBC0). The assay is described as follows: ATG_HNF6_CIS: Attagene CIS-FACTORIAL HepG2 Assay for human Hepatocyte Nuclear Factor 6 (HNF6) (AID 2282952). The conditions noted are these: HepG2 Attagene cis-factorial HNF6 reporter transcription; actives raise or lower the signal. Summed up:
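HepG2 cells transiently transfected with cis-element-driven multiplexed reporter units measuring endogenous transcription factor activity. After 24 h exposure, reporter mRNA quantified by RT-PCR, FAM-labelled fragments and capillary electrophoresis; bidirectional fitting versus DMSO.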

For assay [8], the target named is Heat shock factor protein 1 (Homo sapiens) (UniProt Q00613). The experiment in a line: ATG_HSE_CIS: Attagene CIS-FACTORIAL HepG2 Assay for human Heat Shock Transcription Factor 1 (HSE) (AID 2282953). The following applies: HepG2 HSE cis-reporter, Attagene RNA transcription; actives raise or lower the signal. The procedure, abridged:
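Read-out: fluorescence of reporter-specific RT-PCR fragments separated by capillary electrophoresis. HepG2 carrying transfected cis-element reporter units; 24 h dosing; activity fitted in both directions relative to DMSO baseline.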

Assay [9] in a line: ATG_MRE_CIS: Attagene CIS-FACTORIAL HepG2 Assay for human Metal Responsive Element (MRE) (AID 2282954). The conditions noted are these: HepG2 MRE cis-reporter transcription, Attagene multiplex; actives raise or lower the signal. The procedure, abridged: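 HepG2 cells transiently transfected with multiple cis-element reporter units measure endogenous MTF1-driven transcription. After 24 h compound exposure, reporter mRNA is quantified by RT-PCR with 6-FAM labelling, HpaI digestion and capillary electrophoresis; bidirectional fits versus DMSO.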

Assay [10] in a line: ATG_PBREM_CIS: Attagene CIS-FACTORIAL HepG2 Assay for human Phenobarbital-responsive Enhancer Module (PBREM) (AID 2282955). The following applies: HepG2 PBREM cis-reporter, Attagene multiplexed transcription; actives raise or lower the signal. Summed up: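 Readout: reporter mRNA, fluorescent RT-PCR fragments separated by capillary electrophoresis. System: HepG2 transiently transfected with cis-regulated reporter units. Exposure: 24 h. Analysis: bidirectional, DMSO baseline.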

Assay [11] addresses Paired box protein Pax-6 (Homo sapiens) (UniProt P26367). The assay is described as follows: ATG_Pax6_CIS: Attagene CIS-FACTORIAL HepG2 Assay for human Paired Box 6 (PAX6) (AID 2282956). The conditions noted are these: HepG2 CIS-FACTORIAL PAX6 reporter transcription, RNA readout; actives raise or lower the signal. The procedure, abridged: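 Transient MRTU transfection of HepG2 → compound exposure 24 h → TriZol RNA, oligo(dT) RT → PCR, 6-FAM primer extension, HpaI cut → capillary electrophoresis; activity fitted both directions against DMSO.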

Assay [12] can be described thus: ATG_PXRE_CIS: Attagene CIS-FACTORIAL HepG2 Assay for human Pregnane X Receptor Element (PXRE) (AID 2282957). The conditions noted are these: HepG2 Attagene CIS-FACTORIAL PXRE reporter, mRNA; actives raise or lower the signal. Summed up:
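HepG2 cells transiently transfected with cis-element-driven multiplexed reporter units; after 24 h chemical exposure, reporter mRNA measured by RT-PCR, 6-FAM labelling, HpaI digestion and capillary electrophoresis. Bidirectional fitting relative to DMSO.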

Assay [13] is described as follows: ATG_PPRE_CIS: Attagene CIS-FACTORIAL HepG2 Assay for human Peroxisome Proliferator-activated Response Element (PPRE) (AID 2282958). The following applies: HepG2 PPRE cis-element reporter, Attagene transcription factor profiling; actives raise or lower the signal. Summed up:
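After human HepG2 hepatoma cells were transiently transfected with cis-promoter reporter constructs, they were exposed to test chemicals for 24 hours. Reporter RNA was then reverse-transcribed, PCR-amplified, FAM-labeled, HpaI-digested and quantified by capillary electrophoresis.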

The nature of assay [14]: ATG_Sox_CIS: Attagene CIS-FACTORIAL HepG2 Assay for human SRY-box transcription factor (SOX) (AID 2282960). The conditions noted are these: HepG2 Attagene cis-factorial SOX reporter, mRNA; actives raise or lower the signal. Summed up:
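Using transiently transfected HepG2 cells, reporter transcription driven by cis elements was assessed 24 h after dosing. Signal was fluorescence of capillary-separated RT-PCR products, with DMSO defining baseline activity.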

In assay [15] the target is Transcription factor Sp1 (Homo sapiens) (UniProt P08047). The experiment in a line: ATG_Sp1_CIS: Attagene CIS-FACTORIAL HepG2 Assay for human Specificity Protein 1 (Sp1) (AID 2282961). The following applies: HepG2 Sp1 cis-reporter transcription, actives raise or lower the signal. Summed up: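 After transient transfection of HepG2 cells with cis-promoter reporter units and 24 h chemical treatment, reporter transcripts were quantified by RT-PCR and capillary electrophoresis fluorescence. Gain- and loss-of-signal fitted against DMSO.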
Transcription factor Sp1 (Homo sapiens), sequence (P08047 whole entry, looked up): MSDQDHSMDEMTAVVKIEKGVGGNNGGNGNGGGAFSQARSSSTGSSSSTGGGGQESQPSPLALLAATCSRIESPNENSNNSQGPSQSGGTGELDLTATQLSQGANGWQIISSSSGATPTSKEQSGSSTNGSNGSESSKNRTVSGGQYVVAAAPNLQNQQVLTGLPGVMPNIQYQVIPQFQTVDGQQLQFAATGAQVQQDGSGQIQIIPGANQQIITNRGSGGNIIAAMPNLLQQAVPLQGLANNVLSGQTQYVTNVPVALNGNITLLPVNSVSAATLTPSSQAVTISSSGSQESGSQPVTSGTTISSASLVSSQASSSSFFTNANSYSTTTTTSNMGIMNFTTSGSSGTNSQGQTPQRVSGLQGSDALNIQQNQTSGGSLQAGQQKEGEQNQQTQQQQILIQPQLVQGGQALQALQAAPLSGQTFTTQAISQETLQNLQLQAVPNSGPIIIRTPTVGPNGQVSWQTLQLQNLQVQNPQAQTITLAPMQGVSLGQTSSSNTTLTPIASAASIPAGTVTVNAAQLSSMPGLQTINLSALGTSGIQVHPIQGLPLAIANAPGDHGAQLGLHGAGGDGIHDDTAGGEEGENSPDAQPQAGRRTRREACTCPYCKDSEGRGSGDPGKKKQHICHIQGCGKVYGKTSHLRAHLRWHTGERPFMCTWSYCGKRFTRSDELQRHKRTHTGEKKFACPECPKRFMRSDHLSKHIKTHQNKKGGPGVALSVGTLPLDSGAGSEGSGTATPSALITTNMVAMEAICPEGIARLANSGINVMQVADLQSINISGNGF

The nature of assay [16]: ATG_SREBP_CIS: Attagene CIS-FACTORIAL HepG2 Assay for human Sterol Regulatory Element Binding (SREBP) (AID 2282962). The following applies: HepG2 Attagene cis-factorial SREBP reporter, mRNA; actives raise or lower the signal. Summed up: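 Transfected HepG2 (cis-regulated reporter library, endogenous TFs) → compound 24 h → total RNA → oligo(dT) RT → reporter-specific PCR → FAM primer extension, HpaI cut → CE fluorescence. Fit bidirectional vs DMSO.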

Assay [17] addresses Signal transducer and activator of transcription 3 (Homo sapiens) (UniProt P40763). The assay is described as follows: ATG_STAT3_CIS: Attagene CIS-FACTORIAL HepG2 Assay for human Signal Transducer and Activator of Transcription 3 (STAT3) (AID 2282963). The following applies: HepG2, Attagene cis-factorial STAT3 reporter transcription; actives raise or lower the signal. Summed up: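 HepG2 cells transiently transfected with cis-element-driven multiple reporter transcription units; after 24 h chemical exposure, reporter mRNA measured by RT-PCR, 6-FAM primer-extension labelling, HpaI digestion and capillary electrophoresis. Bidirectional fitting versus DMSO baseline.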

A short description of assay [18]: ATG_TA_CIS: Attagene CIS-FACTORIAL HepG2 Assay for human TA Basal Promoter (AID 2282964). The conditions noted are these: HepG2 Attagene CIS-factorial TA basal promoter reporter; actives raise or lower the signal. The procedure, abridged: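 Transfected HepG2, 24 h compound exposure; RNA → RT-PCR → FAM primer extension → HpaI cut → CE fluorescence. Gain/loss-of-signal fitted against DMSO negative control. Background-control readout.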

Assay [19] in a line: ATG_TCF_b_cat_CIS: Attagene CIS-FACTORIAL HepG2 Assay for human T-Cell-Factor with beta-catenin (TCF/b-cat) (AID 2282965). The following applies: HepG2 TCF/beta-catenin cis-reporter transcription, actives raise or lower the signal. Summed up:
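HepG2 cells transiently transfected with multiple cis-promoter-regulated reporter transcription units, so endogenous transcription factor activity is measured. Reporter mRNA read 24 hours after dosing by RT-PCR, fluorescent labelling and capillary electrophoresis; bidirectional fitting against DMSO.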

Assay [20] can be described thus: ATG_RORE_CIS: Attagene CIS-FACTORIAL HepG2 Assay for human RAR-related Orphan Receptor Element (RORE) (AID 2282959). The following applies: HepG2 Attagene cis-factorial RORE reporter, mRNA; actives raise or lower the signal. The procedure, abridged:
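Measured here: transcript induction of a cis-regulated reporter in HepG2 cells transiently transfected via FuGene 6. After 24 h, RNA was processed by RT-PCR and fluorescent capillary electrophoresis; DMSO defined baseline activity.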

Heat shock factor protein 1 (Homo sapiens), sequence (Q00613 whole entry, looked up, the tested form may be a part): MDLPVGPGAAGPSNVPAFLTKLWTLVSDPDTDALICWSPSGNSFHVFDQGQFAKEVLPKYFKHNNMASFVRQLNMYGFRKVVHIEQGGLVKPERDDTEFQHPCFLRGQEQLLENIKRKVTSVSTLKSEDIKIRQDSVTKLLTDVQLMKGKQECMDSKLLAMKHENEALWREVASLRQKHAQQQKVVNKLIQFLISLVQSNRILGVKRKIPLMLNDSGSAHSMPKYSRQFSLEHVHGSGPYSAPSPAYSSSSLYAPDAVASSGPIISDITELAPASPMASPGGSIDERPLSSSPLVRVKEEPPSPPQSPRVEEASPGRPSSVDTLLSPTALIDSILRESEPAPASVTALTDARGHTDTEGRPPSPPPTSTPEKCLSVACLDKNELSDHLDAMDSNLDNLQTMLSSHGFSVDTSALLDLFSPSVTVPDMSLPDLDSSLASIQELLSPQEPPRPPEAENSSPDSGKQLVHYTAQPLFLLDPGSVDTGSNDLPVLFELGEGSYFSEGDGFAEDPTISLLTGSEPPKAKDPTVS
Signal transducer and activator of transcription 3 (Homo sapiens), sequence (P40763 whole entry, looked up): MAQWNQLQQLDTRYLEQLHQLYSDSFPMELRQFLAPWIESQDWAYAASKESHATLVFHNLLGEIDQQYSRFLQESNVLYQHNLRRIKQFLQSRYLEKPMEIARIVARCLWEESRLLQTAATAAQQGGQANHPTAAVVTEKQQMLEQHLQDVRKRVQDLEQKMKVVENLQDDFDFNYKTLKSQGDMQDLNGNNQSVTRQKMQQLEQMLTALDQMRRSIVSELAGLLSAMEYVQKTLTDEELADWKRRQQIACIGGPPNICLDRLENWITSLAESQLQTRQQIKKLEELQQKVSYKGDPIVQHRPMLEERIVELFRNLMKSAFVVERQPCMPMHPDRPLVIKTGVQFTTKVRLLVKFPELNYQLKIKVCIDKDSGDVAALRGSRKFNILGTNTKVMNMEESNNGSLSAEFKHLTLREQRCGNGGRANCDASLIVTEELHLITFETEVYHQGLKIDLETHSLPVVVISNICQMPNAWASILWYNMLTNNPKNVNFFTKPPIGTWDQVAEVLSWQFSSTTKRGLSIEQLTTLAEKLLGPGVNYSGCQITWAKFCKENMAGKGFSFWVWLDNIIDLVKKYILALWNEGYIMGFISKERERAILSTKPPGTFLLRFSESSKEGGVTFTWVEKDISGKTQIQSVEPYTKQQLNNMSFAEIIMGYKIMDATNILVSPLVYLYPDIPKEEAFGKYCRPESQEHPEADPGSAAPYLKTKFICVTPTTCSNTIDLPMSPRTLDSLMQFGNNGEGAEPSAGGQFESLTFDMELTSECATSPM
Paired box protein Pax-6 (Homo sapiens), sequence (P26367 whole entry, looked up): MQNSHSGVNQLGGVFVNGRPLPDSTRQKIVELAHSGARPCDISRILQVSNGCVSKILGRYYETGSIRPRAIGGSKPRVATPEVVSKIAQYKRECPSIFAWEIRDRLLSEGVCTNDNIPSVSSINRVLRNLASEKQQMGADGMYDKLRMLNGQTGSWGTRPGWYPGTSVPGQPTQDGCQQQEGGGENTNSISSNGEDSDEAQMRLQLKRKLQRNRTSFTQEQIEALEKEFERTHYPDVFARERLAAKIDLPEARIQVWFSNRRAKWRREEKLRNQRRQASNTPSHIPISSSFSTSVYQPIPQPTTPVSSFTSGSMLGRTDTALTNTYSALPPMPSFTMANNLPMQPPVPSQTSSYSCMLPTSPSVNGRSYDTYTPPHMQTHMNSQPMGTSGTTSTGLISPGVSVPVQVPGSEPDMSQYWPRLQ
Hypoxia-inducible factor 1-alpha (Homo sapiens), sequence (Q16665 whole entry, looked up): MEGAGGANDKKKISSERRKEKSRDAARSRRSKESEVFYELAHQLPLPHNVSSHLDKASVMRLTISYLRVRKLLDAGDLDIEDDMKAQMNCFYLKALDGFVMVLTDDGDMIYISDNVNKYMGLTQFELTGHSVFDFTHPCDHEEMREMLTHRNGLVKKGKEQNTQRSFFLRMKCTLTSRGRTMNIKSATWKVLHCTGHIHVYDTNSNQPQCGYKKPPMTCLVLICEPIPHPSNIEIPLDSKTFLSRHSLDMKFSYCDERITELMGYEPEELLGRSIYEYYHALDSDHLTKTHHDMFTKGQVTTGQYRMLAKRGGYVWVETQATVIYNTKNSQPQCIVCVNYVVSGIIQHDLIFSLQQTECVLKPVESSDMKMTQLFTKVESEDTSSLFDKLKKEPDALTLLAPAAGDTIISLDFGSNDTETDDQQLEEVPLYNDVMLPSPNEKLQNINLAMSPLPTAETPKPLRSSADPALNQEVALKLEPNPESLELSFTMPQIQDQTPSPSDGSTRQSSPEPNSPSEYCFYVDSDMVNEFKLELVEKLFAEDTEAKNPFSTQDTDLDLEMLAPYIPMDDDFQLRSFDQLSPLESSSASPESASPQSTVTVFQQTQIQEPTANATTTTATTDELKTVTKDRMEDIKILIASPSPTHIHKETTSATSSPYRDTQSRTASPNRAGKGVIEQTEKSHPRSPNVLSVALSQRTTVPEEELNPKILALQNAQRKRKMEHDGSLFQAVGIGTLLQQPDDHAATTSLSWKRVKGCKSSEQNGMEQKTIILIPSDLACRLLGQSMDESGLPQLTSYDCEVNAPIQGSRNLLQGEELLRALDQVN
Hepatocyte nuclear factor 6 (Homo sapiens), sequence (Q9UBC0 whole entry, looked up, the tested form may be a part): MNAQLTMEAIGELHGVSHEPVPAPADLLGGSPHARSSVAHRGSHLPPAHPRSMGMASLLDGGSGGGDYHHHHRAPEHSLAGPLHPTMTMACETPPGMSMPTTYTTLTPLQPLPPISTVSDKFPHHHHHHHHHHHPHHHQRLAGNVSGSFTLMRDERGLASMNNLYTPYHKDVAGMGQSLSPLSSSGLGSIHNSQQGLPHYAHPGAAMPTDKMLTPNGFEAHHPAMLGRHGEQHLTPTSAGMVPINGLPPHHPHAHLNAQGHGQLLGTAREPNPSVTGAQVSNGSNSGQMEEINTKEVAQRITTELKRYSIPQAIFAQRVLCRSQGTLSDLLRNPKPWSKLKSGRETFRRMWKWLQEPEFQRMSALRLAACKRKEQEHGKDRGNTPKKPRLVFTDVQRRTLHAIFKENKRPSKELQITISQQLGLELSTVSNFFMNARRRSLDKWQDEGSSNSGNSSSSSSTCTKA

With `CNC(=O)/C=C(\C)OP(=O)(OC)OC`, the compound was called inactive in assay [1], in [2], in [3], in [4], in assay [5] and in assay [6]. In addition, the compound was called inactive in [7], in assay [8], in [9], in assay [10], in [11] and in assay [12]. In addition, the outcome in assay [13], in assay [14], in assay [15], in [16], in assay [17] and in assay [18] was inactive. For the same compound, the compound was called inactive in assay [19].
The term AC50 denotes the concentration at which the activity in the assay is half-maximal. On to `CCOC1Oc2ccc(OS(C)(=O)=O)cc2C1(C)C` (stereo not drawn), for which the call in assay [1], in assay [3], in assay [4], in assay [5], in assay [6] and in assay [7] was inactive. Moreover, the result in assay [11], in [20], in assay [14], in assay [15], in assay [16] and in assay [17] was inactive. Also, the result in [18] and in [19] was inactive. Besides, the AC50 in assay [9] was 50 µM (active); in [10], 34 µM (active); in assay [12], 5.08 µM (active); in assay [13], 30.8 µM (active).
On to `ClC1C(Cl)C(Cl)C(Cl)C(Cl)C1Cl` (stereo not drawn), for which the compound was classed as inactive in assay [1], in [3], in assay [4], in [5], in assay [6] and in assay [7]. Also, the call in [8], in [9], in assay [11], in assay [13], in [14] and in assay [15] was inactive. Further, the compound was classed as inactive in [16], in [17], in assay [18] and in assay [19]. Further, the AC50 in assay [3] was 161 µM (active) and 58.2 µM (active); in assay [9] it was 17.1 µM (active) and 100 µM (active) and 33.7 µM (active); in assay [12], 2.93 µM (active) [middle of 4 runs]; in assay [15] it was 100 µM (active) and 70.3 µM (active); in assay [16], 67.6 µM (active).
